The values that follow come from PubChem BioAssay AID2278 (National Center for Advancing Translational Sciences (NCATS), 2010).

This assay has as its target Group 10 secretory phospholipase A2 (Mus musculus) (UniProt Q9QXX3). Put plainly: Secondary Assay for Inhibitors of Ubiquitin-specific Protease USP2a: PLA2 Counterscreen. The conditions noted are these: purified murine PLA2, NBD C6-HPC fluorescence; series mostly up to 57.5 µM. An excerpt:
NIH Molecular Libraries Screening Centers Network [MLSCN] NIH Chemical Genomics Center [NCGC] MLSCN Grant: XO1-MH079852-01 PI Name: Nicholson, Ben. Progenra Inc, Malvern, PA NCGC Assay Overview: Homeostasis of cellular proteins is maintained through a combination of synthesis and degradation. The pathway that accounts for the majority of protein degradation is the ubiquitin-proteasomal pathway. Ubiquitin (Ub) is highly conserved in all cells and the generation of a multi-Ub chain typically targets proteins for degradation by the proteasome. However, ubiquitination is highly reversible and dynamic. Deubiquitination, the reverse process, is catalyzed through the action of enzymes referred to as isopeptidases or deubiquitinating enzymes (DUBs). […]
NCGC Assay Protocol Summary: The assay buffer, prepared fresh at the day of the assay, contains 20mM Tris-HCl pH 8.0, 2mM CaCl2, 2mM beta-mercaptoethanol, 0.1% DMSO. […] Plates were read immediately on an Envision (Perkin Elmer) plate reader using wavelengths of Ex 460nm /Em 535nm. Then, the assay plates were incubated for 2.5 hours and read again on the Envision using the same settings. […] Concentration-response curves were fitted to the normalized data and the concentration-response curves were then classified based on curve quality (r2), response magnitude and degree of measured activity. The time zero reading was used to flag fluorescence artifacts. […]
Background: Counterscreens check selectivity or assay interference.

Molecules are shown by their SMILES. Records with an inconclusive call do not appear. Calls of active or inactive are those of the source. Calls follow the shape of the dose curve; as a rule, active = well fitted curve in the direction sought with a large enough effect; inconclusive = small, poorly fitted or top-dose-only effect, or another doubt; inactive = no such curve, though single readings can be large or run the other way.

Sequence of Group 10 secretory phospholipase A2 (Mus musculus) (Q9QXX3 whole entry, looked up): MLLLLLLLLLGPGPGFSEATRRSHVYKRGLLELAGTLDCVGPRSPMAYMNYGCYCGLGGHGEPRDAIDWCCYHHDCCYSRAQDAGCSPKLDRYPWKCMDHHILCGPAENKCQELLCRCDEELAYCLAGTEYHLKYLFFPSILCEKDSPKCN

On to `CC1=NCCc2c1[nH]c1cc(O)ccc21`, for which the result was inactive.

In the case of `Cc1ccc2scc(N3CCN(C)CC3)c(=O)c2c1`, the result was inactive.
